# Source: PubChem BioAssay
# TbPYK inhibitor: qHTS of Trypanosoma Brucei Inhibitors. TbPYK enzyme, Kinase-Glo Plus ATP luminescence, 45 min. Potency, µM (highest dose often 76.8 µM), without a hit: at the highest dose activity, negative = inhibition, actives largely listed as inhibitors. hit rate 0.12% among 410,000; note: potency is the fitted concentration of half-maximal effect; % is set by controls: 0 for no effect and ±100 for the full control effect; nearly all actives have a fitted effect of over 50% in size
#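 Activity of T. brucei pyruvate kinase was followed by Kinase-Glo Plus luminescence after the enzyme reacted 45 min at room temperature with 130 uM ADP (final) and substrate. Test compounds were added before ADP at multiple concentrations.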
# LmPK inh: qHTS Assay for Inhibitors of Leishmania Mexicana Pyruvate Kinase (LmPK) | Q27686 | purified LmPK, Kinase-Glo ATP luminescence, 1 h | Potency, µM (top dose mostly 57.5 µM), inactives show at the top dose activity change, negative = inhibition, hits mostly inhibitors | hit rate 0.37% among 290,000 | AID 1721, 2009; note: potency is the fitted concentration of half-maximal effect; % is set by controls: 0 for no effect and ±100 for the full control effect
# Target sequence (Q27686 whole entry, looked up): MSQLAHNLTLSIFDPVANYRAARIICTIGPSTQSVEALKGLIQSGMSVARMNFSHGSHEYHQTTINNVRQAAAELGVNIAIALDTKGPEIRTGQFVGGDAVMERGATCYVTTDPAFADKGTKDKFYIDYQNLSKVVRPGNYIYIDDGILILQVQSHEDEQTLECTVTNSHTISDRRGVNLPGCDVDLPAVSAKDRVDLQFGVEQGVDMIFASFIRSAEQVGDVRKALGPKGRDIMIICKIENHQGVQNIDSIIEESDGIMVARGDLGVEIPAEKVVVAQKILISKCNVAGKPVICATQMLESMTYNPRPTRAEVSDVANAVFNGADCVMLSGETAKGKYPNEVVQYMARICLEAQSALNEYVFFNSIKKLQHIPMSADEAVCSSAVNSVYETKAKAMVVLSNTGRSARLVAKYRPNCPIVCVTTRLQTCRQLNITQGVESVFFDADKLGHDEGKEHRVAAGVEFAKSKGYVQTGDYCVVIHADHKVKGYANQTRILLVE
#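 Pyruvate kinase activity monitored as ATP production (luciferase luminescence). Conditions: 0.1 nM enzyme, 0.5 mM PEP, 0.1 mM ADP, 1 h, RT; normalized against uninhibited and no-enzyme wells.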
# NS1 function inh: qHTS Assay for Inhibitors of Influenza NS1 Protein Function. Potency, µM (doses to about 46.1 µM), for inactives: at the highest dose activity, positive = more growth. hit rate 0.4% among 270,000; calls by dose curve; note: potency is the fitted concentration of half-maximal effect; actives are rising curves; nearly all actives have a fitted effect of over 50% in size
#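 In this qHTS, NS1 from influenza A is expressed in budding yeast, where it slows growth. Cells are switched from glucose to 2% galactose medium (pH 6.0, -URA), treated with compound, and growth recovery is read at OD600.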
# CHX counter: Cycloheximide Counterscreen for Small Molecule Inhibitors of Shiga Toxin | cell reporter, cycloheximide protein synthesis inhibition counterscreen | max response, % | hit rate 12% among 300,000 | AID 2314, 2010; in the data active = max response mostly above about 13%, no sharp cut-off; inactive = mostly below about 14%; note: read at 38.3 µM for the half of the compounds with a filed dose; 0% is about no effect
# Shiga toxin inh: A qHTS for Small Molecule Inhibitors of Shiga Toxin. inhibition, % at 38.7 µM. Vero cells, Shiga toxin protein synthesis inhibition reporter. hit rate 9.2% among 290,000; in the data active = inhibition mostly above about 28%, no sharp cut-off; inactive = mostly below about 43%; note: 0% is about no effect
# SARS PLpro yeast: qHTS of Yeast-based Assay for SARS-CoV PLP; S. cerevisiae expressing SARS-CoV PLpro, growth rescue; Potency, µM (top dose mostly 32.9 µM), without a hit: at the highest dose activity, positive = growth rescue, hits mostly activators; hit rate 0.19% among 330,000; AID 485353, 2010; calls by dose curve; note: potency is the fitted concentration of half-maximal effect; 0% is about no effect; nearly all actives have a fitted effect of over 55% in size
# * = called active by the depositor; ? = inconclusive; nt = no result given; [ ] = another dose, or the depositor's remark. The full list was thinned out, with hits kept by preference. Unless noted, calls come from the whole dose curve; as a rule, active = well fitted curve in the direction sought with a large enough effect; inconclusive = small, poorly fitted or top-dose-only effect, or another doubt; inactive = no such curve, though single readings can be large; an effect the other way counts as inactive or inconclusive.
SMILES,TbPYK inhibitor,LmPK inh,NS1 function inh,CHX counter,Shiga toxin inh,SARS PLpro yeast
COc1ccc(NC(=O)N2CCC(C(=O)c3ccc4c(c3)OCCO4)CC2)cc1,2%,-10%,-11%,21*,25,-4%
CC(C)CCNC(=O)c1ccc(Cn2c(SCC(N)=O)nc3ccccc3c2=O)cc1,-2%,nt,nt,nt,nt,nt
Cc1cccc(Nc2nc(N)nc(CCl)n2)c1C,4%,2%,5%,53*,59*,4%
C/C(Cn1cnc([N+](=O)[O-])n1)=N\NC(=O)c1ccccc1O,-6%,2%,5%,24*,39*,2%
O=C(N/N=C\c1ccccc1)c1sccc1-n1cccc1,-1%,-3%,-14%,26*,49*,-4%
CCc1ccc(NC(=S)N2CCCC2)cc1,-4%,-1%,3%,36*,78*,2%
Cc1cccc(NC(=O)c2sc(C)nc2C)c1,-3%,-28%,24%,50*,84*,-11%
CC(=O)c1cccc(NC(=O)COC(=O)c2ccc3c(c2)OCO3)c1,1%,nt,nt,nt,nt,-2%
CCN1CCN(c2ccc(S(=O)(=O)N3CCCCC3)cc2NC(=O)COc2ccc(F)cc2Cl)CC1,-10%,-3%,-2%,-3,-8,-1%
CC(=O)c1sc(-c2cccc(Cl)c2)nc1C,2%,-6%,-5%,20*,49,3%
COc1ccc(C(=O)Nc2ccc(NC(=O)c3ccco3)c(Cl)c2)cc1OC,-3%,1%,-3%,-4,19,-3%
COc1cc(OC)cc(N(C(=O)c2ccco2)C(C(=O)NC2CCCC2)c2ccc(N(C)C)cc2)c1 (centres undefined),-4%,3%,-8%,1,-11,2%
COc1ccc(CNCc2ccc3c(c2)OCO3)cc1Br,14%,-2%,3%,10,15,-1%
COc1cc(/C=N/Nc2ccc(C(F)(F)F)cn2)cc(OC)c1O,-2%,0%,nt,7,22,-2%
O=C(Nc1nc(-c2cc(Cl)sc2Cl)cs1)c1ccc(Br)s1,-3%,1%,3%,-5,-4,-1%
CC(=O)c1c(C)[nH]c(C(=O)Nc2ccc3c(c2)OCCO3)c1C,0%,-20%,-7%,38*,99*,-8%
O=[N+]([O-])c1ccc(Nc2ccc(Cl)cc2)nc1,2%,8%,0%,-5,4,0%
COC(=O)c1ccc(CSc2nc3ccccc3c(=O)n2CC(C)C)o1,-7%,1%,-4%,1,-4,-9%
Cc1ccc(/C=C2\CCOC2=O)cc1,-1%,-3%,-2%,12*,15,1%
Cc1ccc(S(=O)(=O)Nc2ccccc2CNc2ccccn2)cc1,3%,1%,-8%,22*,37*,-19%
CCC(=O)Nc1ccc(NC(=O)c2ccco2)c(OC)c1,-4%,-1%,-4%,30*,67*,-2%
CN(C(=O)COc1ccccc1C(=O)NCCc1ccccc1)c1ccccc1,1%,2%,-8%,30*,70*,-2%
Cc1ccc2nc(NC(=O)CSc3[nH]c(=O)ncc3C)sc2c1,5%,nt,nt,27*,16,nt
CCCNC(=O)C1(C)CCN(C(=O)c2ccc(F)c(Cl)c2)C1 (centres undefined),-1%,nt,nt,nt,nt,nt
O=C(CNC(=O)Cc1ccccc1)NCC(=O)N1CCCCC1,-3%,-11%,1%,1,-30,29%
SMILES,TbPYK inhibitor,LmPK inh,NS1 function inh,CHX counter,Shiga toxin inh,SARS PLpro yeast
Cn1c(=O)cc(OCC(=O)NCc2ccc(F)cc2Cl)c2ccccc21,-2%,nt,nt,nt,nt,nt
CCc1cccc(NC2c3ccccc3C(=O)N2c2ccc(C)cn2)c1 (centres undefined),-9%,3%,-72%,41,90*,-6%
COc1cccc(NC(=O)CN2CCc3ccccc3C2)c1,-4%,-4%,-19%,17*,24,-14%
CC(C)c1ccc(NC2CCCN(C(=O)c3ccco3)C2)cc1 (centres undefined),-1%,-3%,-18%,13*,43,-4%
O=C(CCc1c[nH]c2ccccc12)NCc1ccncc1,-2%,0%,24%,-6,-4,3%
CCCCCN(C(=O)CCC(=O)OCC(=O)N(C)Cc1ccc(C)cc1)c1c(N)n(CCCC)c(=O)[nH]c1=O,-9%,-4%,-9%,-1,-1,1%
